Screens (PubChem)
This is one part of a sample in which hits are shown more often than they occur.
nsP2pro primary: inhibitors of chikungunya virus nsP2 protease | Q8JUX6 | FRET peptide cleavage, nsP2pro, fluorescence 1 h | Potency, µM (highest dose often 24.9 µM), for inactives: at the highest dose activity change, negative = inhibition, hits mostly inhibitors | hit rate 1.1% among 31,000 | AID 1964107; calls by dose curve; further: nearly all actives have a fitted effect of over 60% in size
Target sequence (Q8JUX6 whole entry, looked up): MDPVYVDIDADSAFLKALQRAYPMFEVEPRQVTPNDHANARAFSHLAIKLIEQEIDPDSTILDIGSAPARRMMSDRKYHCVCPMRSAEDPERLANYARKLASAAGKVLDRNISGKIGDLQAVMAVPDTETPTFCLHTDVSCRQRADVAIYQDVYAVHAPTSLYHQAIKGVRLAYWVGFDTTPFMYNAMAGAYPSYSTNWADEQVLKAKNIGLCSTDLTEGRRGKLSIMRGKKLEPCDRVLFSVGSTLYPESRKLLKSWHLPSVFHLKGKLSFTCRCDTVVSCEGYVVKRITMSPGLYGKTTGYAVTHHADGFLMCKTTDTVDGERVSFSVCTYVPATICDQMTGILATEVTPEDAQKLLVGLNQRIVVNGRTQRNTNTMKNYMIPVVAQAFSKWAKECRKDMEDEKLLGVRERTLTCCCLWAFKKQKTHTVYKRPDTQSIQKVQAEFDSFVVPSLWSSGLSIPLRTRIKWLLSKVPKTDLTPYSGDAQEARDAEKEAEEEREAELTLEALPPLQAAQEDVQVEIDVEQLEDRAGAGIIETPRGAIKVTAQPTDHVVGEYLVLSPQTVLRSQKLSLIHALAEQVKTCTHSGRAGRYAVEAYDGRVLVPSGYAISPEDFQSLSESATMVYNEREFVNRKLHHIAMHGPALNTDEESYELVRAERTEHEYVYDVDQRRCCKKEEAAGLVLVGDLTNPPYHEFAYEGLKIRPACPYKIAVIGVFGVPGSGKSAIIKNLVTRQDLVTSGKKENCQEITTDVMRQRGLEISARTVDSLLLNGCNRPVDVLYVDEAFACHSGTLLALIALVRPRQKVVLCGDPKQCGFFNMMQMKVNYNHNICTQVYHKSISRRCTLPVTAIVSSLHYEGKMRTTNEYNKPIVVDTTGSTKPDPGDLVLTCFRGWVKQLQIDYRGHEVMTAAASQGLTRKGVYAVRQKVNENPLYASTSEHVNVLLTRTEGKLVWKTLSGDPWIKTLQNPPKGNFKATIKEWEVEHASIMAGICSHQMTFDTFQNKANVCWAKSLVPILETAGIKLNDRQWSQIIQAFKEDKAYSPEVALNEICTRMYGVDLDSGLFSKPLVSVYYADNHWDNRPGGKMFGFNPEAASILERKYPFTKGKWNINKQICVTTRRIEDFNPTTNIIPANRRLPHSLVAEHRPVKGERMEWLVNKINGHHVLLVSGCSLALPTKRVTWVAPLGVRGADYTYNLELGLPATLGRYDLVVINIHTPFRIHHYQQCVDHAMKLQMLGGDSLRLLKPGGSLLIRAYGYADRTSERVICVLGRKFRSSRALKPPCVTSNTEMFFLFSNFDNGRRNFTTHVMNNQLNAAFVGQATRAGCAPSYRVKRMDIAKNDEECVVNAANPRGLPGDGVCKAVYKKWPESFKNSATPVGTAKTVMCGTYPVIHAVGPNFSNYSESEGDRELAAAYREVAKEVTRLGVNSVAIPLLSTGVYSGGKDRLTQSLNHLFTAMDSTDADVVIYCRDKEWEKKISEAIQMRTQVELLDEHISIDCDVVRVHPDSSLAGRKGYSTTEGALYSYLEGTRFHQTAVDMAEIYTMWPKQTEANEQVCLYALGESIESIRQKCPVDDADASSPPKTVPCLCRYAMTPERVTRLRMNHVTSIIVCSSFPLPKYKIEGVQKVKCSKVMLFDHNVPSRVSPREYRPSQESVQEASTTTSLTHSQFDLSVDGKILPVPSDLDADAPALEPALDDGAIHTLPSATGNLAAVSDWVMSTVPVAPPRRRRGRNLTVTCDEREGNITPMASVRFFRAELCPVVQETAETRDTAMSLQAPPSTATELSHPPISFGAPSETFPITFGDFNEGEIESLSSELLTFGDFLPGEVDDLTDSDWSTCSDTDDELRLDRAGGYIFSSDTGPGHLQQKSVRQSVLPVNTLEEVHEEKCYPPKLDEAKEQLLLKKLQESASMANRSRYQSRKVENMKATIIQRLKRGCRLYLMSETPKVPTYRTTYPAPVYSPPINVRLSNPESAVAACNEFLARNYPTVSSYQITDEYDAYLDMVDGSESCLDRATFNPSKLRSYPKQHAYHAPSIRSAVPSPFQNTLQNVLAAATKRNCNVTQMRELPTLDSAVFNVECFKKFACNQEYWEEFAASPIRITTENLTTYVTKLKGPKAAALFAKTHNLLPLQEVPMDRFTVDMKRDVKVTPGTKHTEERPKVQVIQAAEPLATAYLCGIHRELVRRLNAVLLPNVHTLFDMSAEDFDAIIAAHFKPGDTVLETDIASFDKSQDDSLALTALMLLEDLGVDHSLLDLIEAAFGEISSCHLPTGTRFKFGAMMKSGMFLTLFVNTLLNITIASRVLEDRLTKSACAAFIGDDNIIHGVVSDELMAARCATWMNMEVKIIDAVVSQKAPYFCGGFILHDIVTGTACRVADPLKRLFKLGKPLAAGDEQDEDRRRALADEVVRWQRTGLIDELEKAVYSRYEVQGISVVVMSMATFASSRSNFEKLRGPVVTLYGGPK
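Purified recombinant nsP2pro (150 nM final) in 10 mM Tris-HCl pH 8.0 with 0.01% Tween 20 was preincubated 15 min at room temperature with compound (7 concentrations, up to 25 uM). FRET peptide 2 substrate (2.5 uM final) was then added; fluorescence was read after 1 h.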
Active calls of the source: *; i = inactive; [ ] = remark or other dose. On the % scale 0 is the no-effect control and ±100 the full control effect; potency means the concentration at half of the fitted maximal effect.

SMILES | nsP2pro primary
Cc1ccc(NC(=O)[C@@H]2OCC(=O)N(C)[C@H]2c2ccccc2)cc1 | -16.2%
O=C(N[C@H]1CN2CCC1CC2)c1cc2cccc(Cl)c2s1 | 32.6%
COc1ccc(NC(=O)c2nc(S(=O)(=O)Cc3ccc(C)cc3)ncc2Cl)cc1 | -30.2%
Cc1noc([C@@H]2CN(Cc3ccc[nH]3)C[C@H]2CO)n1 | i
O=C(COc1ccccc1)N[C@H]1CO[C@H]2[C@@H]1OC[C@@H]2Nc1nccc(-c2ccco2)n1 | 12.6µM*
CC(C)(C)c1ccc(SC2=NS(=O)(=O)c3ccccc32)cc1 | -2.5%
C=C[C@H]1[C@H](O[C@@H]2O[C@H](CO[C@@H]3OC[C@](O)(CO)[C@H]3O)[C@@H](O)[C@H](O)[C@H]2O)OC=C2C(=O)OCC[C@H]21 | -2.2%[10 µM]
CC(C)CCN1C[C@@H]2C(=O)N(CCc3ccccc3)C(=O)[C@@H]2C1 | 0.3%
O=C(O)Cc1cccn1-c1ccc(Cl)cc1 | 4.47µM*
COc1ccc2ccccc2c1CN(C)CC(=O)Nc1ccc(N2CCOCC2)cc1 | -7.5%
CCOC(=O)c1[nH]c2c(c1C)C(=S)CC(c1ccco1)C2 (centres undefined) | 12.6µM*
CC(=O)NCC1CN(c2ccc(-c3ccc(CNCc4cn[nH]n4)cc3)c(F)c2)C(=O)O1 (centres undefined) | 10.3%
CS(=O)(=O)NC1CCN(Cc2cc(=O)c3cc(C(N)=O)ccc3[nH]2)CC1 | -10.3%
C/C=C(\C)C(=O)OC1C2(O)CC3=C4CC(=O)OC(c5ccoc5)C4(C)CCC3C(C)(C2=O)C(C(OC(C)=O)C(=O)OC)C1(C)C (centres undefined) | -16.2%[10 µM]
O=C(O)c1cc(-c2c(-c3ccccc3)nn3ccccc23)n[nH]c1=O | 13.1%
CC(CCC1(O)OC2CC3C4CC=C5CC(O[C@@H]6O[C@H](CO)[C@@H](O[C@@H]7O[C@@H](C)[C@H](O)[C@@H](O)[C@H]7O)[C@H](O)[C@H]6O[C@@H]6O[C@@H](C)[C@H](O)[C@@H](O)[C@H]6O)CCC5(C)C4CCC3(C)C2C1C)CO[C@@H]1O[C@H](CO)[C@@H](O)[C@H](O)[C@H]1O (some centres undefined) | 2.6%[5.1 µM]
Cc1cc(=O)oc2cc(NC(=O)[C@H](CCC(=O)O)NC(=O)[C@H](CC(C)C)NC(=O)[C@H](CC(C)C)NC(=O)OCc3ccccc3)ccc12 | 1.8%
CN1CCN(c2nc3c(c(=O)[nH]2)CCN(Cc2cccnc2)CC3)CC1 | i
CC1(C)C(O)CCC2(C)C1C(O)C=C1COC(=O)C12O (centres undefined) | -13.4%
CN1CCN(c2ccc(NC(=O)CN(C)Cc3c(O)ccc4ccccc34)cc2)CC1 | 12.6µM*
O=C(C[C@@H]1NCCC[C@H]1O)Cn1cnc2ccccc2c1=O | -21.7%
O=c1ccc(-c2cccs2)c2n1C[C@H]1C[C@@H]2CN(S(=O)(=O)c2ccccc2)C1 | 15.8µM*
C[C@]1(CO)CN(c2cc(C(=O)Nc3ccc4c(c3)-c3c(c(C(N)=O)nn3-c3ccc(F)cc3)CC4)c(Cl)cn2)C[C@@]1(C)CO | 34.8%
CC1=CC(=O)CC2C1(O)CCC(C)C21CC(c2ccoc2)OC1=O (centres undefined) | 33.1%
O=S(=O)(Nc1cnc2ccccc2c1)c1ccc(NCc2cccc(Cl)c2O)cc1 | -3.6%
SMILES | nsP2pro primary
CC(=O)O[C@@H]1C(=O)C(C)=C(CCC(C)CC(=O)O)[C@@]2(C)CCCC(C)(C)C12 (some centres undefined) | 6.1%
C=C[C@@H]1C[C@]1(NC(=O)[C@@H]1C[C@@H]2CN1C(=O)[C@H](C(C)(C)C)NC(=O)O[C@@H]1C[C@H]1CCCCCc1nc3ccc(OC)cc3nc1O2)C(=O)NS(=O)(=O)C1CC1 | -13.8%
CC(C)=CCN1Cc2ccccc2NC(=O)C12CCNC2 (centres undefined) | 10µM*
CCCN1Cc2ccccc2NC(=O)C12CCNC2 (centres undefined) | 12.6µM*
O=C(Nc1cn[nH]c1-c1nc2ccc(CN3CCOCC3)cc2[nH]1)NC1CC1 | -0.2%
NC(=O)c1ccc2nc(-c3ccc(Oc4ccc(Cl)cc4)cc3)[nH]c2c1 | 60.9%
COc1ccc(-c2cc(=S)ss2)cc1 | 11.1µM*
CC(=O)c1ccc(NC(=O)N[C@H]2CO[C@H]3[C@@H]2OC[C@@H]3Nc2nccc(-c3ccco3)n2)cc1 | -11.1%
CCN1CCC2(CCC1=O)CN(Cc1cscn1)CCN2C (centres undefined) | i
CCCCCCCCCCCCCC(=O)O | -32.5%
COc1ccc(C2c3c(n(CCCc4ccccc4)cnc3=N)Oc3ccc4ccccc4c32)cc1OC (centres undefined) | -13.5%
COCc1nc(C2CCN(C(=O)NCC(C)C)C2)no1 (centres undefined) | -1.5%
CC1(C)O[C@H]2CC(=O)OC[C@]23[C@H]2CC[C@@]4(C)[C@H](c5ccoc5)OC(=O)[C@H]5O[C@]54[C@]2(C)C(=O)C[C@@H]13 | -13.4%
CCc1cccc2c(C(CC(=O)N3CCCCC3)c3cccc(OC)c3)c[nH]c12 (centres undefined) | -8.2%
O=C(C1CCCN1C(=O)C1CCCC1)N1CCC(N2Cc3ccccc3C2=O)CC1 (centres undefined) | 0.6%
COc1ccccc1CNc1nc2c(S(=O)(=O)c3ccc(C)c(C)c3)nnn2c2ccc(Cl)cc12 | -11.2%
CCOc1ccc(C(c2c(O)cc(C)n(Cc3ccco3)c2=O)N2CCN(C)CC2)cc1 (centres undefined) | 12.6µM*
Cn1cc(-c2cnc(Nc3ccc(F)c(Cl)c3)c3c2CCO3)cn1 | 8.91µM*
O=C(Nc1ccccc1)NC1CCCN(c2ccc3nnc(-c4ccccc4)n3n2)C1 (centres undefined) | -0.9%
Cn1cccc1C(=O)C(=O)N1C[C@H](c2cc(F)cc(F)c2)[C@@H]2[C@H]1C1CCN2CC1 | i
CCC(CC)COC(=O)[C@H](C)N[P@](=O)(OC[C@H]1O[C@@](C#N)(c2ccc3c(N)ncnn23)[C@H](O)[C@@H]1O)Oc1ccccc1 | -6.3%[0.199 µM]
CCOc1ccc(CCNC(=O)c2cc3ccncc3n2Cc2cccc(C)n2)cc1OCC | i
O=C(Nc1ccc2sccc2c1)Nc1nnc(-c2cccnc2)s1 | i
COc1ccc(-c2ccccc2C(=O)N2CCCC2)nn1 | i
CCCN1CCN(c2cccc(Nc3nn4c(=O)c5ccccc5nc4s3)c2)CC1 | 3.4%
SMILES | nsP2pro primary
O=C1CCCN1CCCN1C(=O)[C@H]2CN(Cc3ccc(Cl)cc3)C[C@H]2C1=O | -20.6%
Cc1cnc(C2CCOCC2)n1CC1CCN(C(=O)c2cccnc2)CC1 | -4.1%
O=C(O)CC(O)C(=O)O (centres undefined) | -17.9%
O=C(O)CO[C@@H]1COCC[C@H]1NC(=O)c1ccccc1-c1ncn[nH]1 | -5.3%
N#Cc1ccccc1S(=O)(=O)N1C[C@@H]2C[C@H](C1)c1ccc(-c3ccc(Cl)cc3)c(=O)n1C2 | 3.6%
COc1ccc(Br)cc1S(=O)(=O)N1CCN(S(=O)(=O)c2ccc3c(c2)OCCO3)CC1 | -6.0%
CCOc1ccc(CCNC(=O)c2cc3sccc3n2CCN2CCN(C)CC2)cc1OCC | -2.9%
Cc1ccc(CN2CCc3nc(C(=O)Nc4cccnc4)oc3CC2)o1 | 10µM*
Cc1cnc(Nc2ccc(CN3CCOCC3)cc2)nc1Nc1cccc(S(=O)(=O)NC(C)(C)C)c1 | 48.3%
COC(=O)c1ccc(OC(CO)C(O)c2ccc(O)c(OC)c2)c(OC)c1 (centres undefined) | 6.5%
C[C@@H]1CN(Cc2cc(C(N)=O)oc2C(C)(C)C)CC[C@@]1(O)C1CCC1 | -2.7%
O=C1Nc2ccccc2CN(CC2CCCC2)C12CCNC2 (centres undefined) | 12.6µM*
CCOC(=O)NNc1ccc(N(CC)CC(C)O)nn1 (centres undefined) | 11.1µM*
O=c1[nH]c(CN2CCOCC2)nc2sc3c(c12)CCC3 | 3.1%
